TbREL1 inh – TbREL1 inhibition, primary screen; P86926; inhibition, % at 9.66 µM; TbREL1 RNA ligation, FRET fluorescence; AID 1117264; hit rate 0.49% among 89,000;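 active means inhibition above the mean inhibition across all screened compounds plus 3 SD, cut at about 11% in these data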;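 further: 0% = plate median of test wells and 100% = NSC42067 control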
Target sequence (P86926 whole entry, looked up): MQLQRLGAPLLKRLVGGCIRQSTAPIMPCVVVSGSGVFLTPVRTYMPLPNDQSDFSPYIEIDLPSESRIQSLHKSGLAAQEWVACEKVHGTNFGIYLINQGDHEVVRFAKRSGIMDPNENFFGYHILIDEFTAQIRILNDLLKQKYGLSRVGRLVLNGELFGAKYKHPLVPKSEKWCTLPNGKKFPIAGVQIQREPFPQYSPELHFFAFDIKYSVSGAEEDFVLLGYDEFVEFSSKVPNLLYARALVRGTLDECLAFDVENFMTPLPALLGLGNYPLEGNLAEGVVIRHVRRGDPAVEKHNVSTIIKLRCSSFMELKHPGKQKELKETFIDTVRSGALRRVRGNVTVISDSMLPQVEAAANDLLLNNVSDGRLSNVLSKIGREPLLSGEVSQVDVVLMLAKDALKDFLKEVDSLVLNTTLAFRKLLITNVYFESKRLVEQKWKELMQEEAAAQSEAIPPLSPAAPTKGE
TbREL1 conf – TbREL1 inhibition, confirmation | inhibition, % at 9.66 µM | shares compounds with TbREL1 inh | AID 1117282 | TbREL1 RNA ligation, FRET fluorescence | hit rate 37% among 390;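 active means mean inhibition across replicates above a set limit taken from the earlier primary screen, cut at about 11% in these data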;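 further: 0% = REL1 with substrate and DMSO and 100% = REL1 plus control inhibitor NSC42067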
Starred values were filed as active, the others as inactive. Only a selection was taken, and hits are over-represented in it overall.

SMILES | TbREL1 inh | others
COc1cccc(N(C)C(=O)[C@@H](C)[C@@H](O)c2ccc(Cl)cc2)c1 | 0.7
O=C(Cc1ccccc1Cl)NCCN1C(=O)C2C3C=CC(C3)C2C1=O (stereo unspecified) | 2.6
Cc1cccc(OCC(O)Cn2c(=N)n(CCN3CCCCC3)c3ccccc32)c1 (stereo unspecified) | 11.9* | TbREL1 conf=7.5
COC(=O)C1=C(C)N(Cc2ccccc2)C(=S)NC1c1ccc(-c2ccccc2)cc1 (stereo unspecified) | -5.9
O=C(N[C@H](Cc1ccccc1)C(=O)NCc1cccc2ccccc12)[C@H]1O[C@@H](n2ccc(=O)[nH]c2=O)[C@H](O)[C@@H]1O | -1.0
O=C(Nc1cccc2[nH]c([C@H]3C[C@H](O)[C@@H](CO)O3)nc12)NC(c1ccccc1)c1ccccc1 | -4.7
Cc1noc(C)c1C(=O)N1CCC(n2nnc3ncccc32)CC1 | 1.2
S=C(Nc1cccc(Cl)c1)N(CCCN1CCCC1)Cc1cccn1Cc1ccc(Cl)cc1 | 11.4* | TbREL1 conf=1.1
O=C(Nc1ccc2[nH]ccc2c1)c1cc(-c2ccc(Cl)cc2)nc2ccccc12 | -2.5
C[C@@H]1NS(=O)(=O)c2ccc(F)cc2O[C@@H]1c1ccccc1 | 1.0
CN1CCN(c2ccc(NC(=O)COc3ccccc3Cl)cc2)CC1 | -0.3
COC(=O)C(CC(=O)c1ccccc1)CC(=O)c1ccccc1 | 2.4
NS(=O)(=O)c1ccc(NC(=O)c2ccc(S(=O)(=O)N3CCOCC3)o2)cc1 | -1.1
Cc1ccc(-c2nnc(SCC(=O)Nc3ccc(OCc4ccccc4)cc3)n2-c2ccc(Cl)cc2)cc1 | 1.5
CCCCN1CCN(C2=NC(=O)N(c3ccc(Br)cc3)C(=O)C2)CC1 | 2.6
NS(=O)(=O)c1cccc(NC(=O)CCc2ccc(S(=O)(=O)N3CCOCC3)cc2)c1 | 4.2
COC(=O)C1=C(C)N(Cc2cccc(C(F)(F)F)c2)C(=NCc2ccc(OC)cc2)NC1c1ccc(F)cc1 (stereo unspecified) | 12.0* | TbREL1 conf=13.7*
CCCCCCSc1cc(-c2nc3ccc(Cl)cn3c2NC2CCCCC2)ccc1OC | -1.7
COC(=O)[C@]12CCCCC=C1N(Cc1ccc(Cl)cc1Cl)C(=O)[C@H](CC(=O)N1CCN(C(=O)C3CC3)CC1)C2 | -5.1
CN(Cc1ccccc1)C(=O)OCc1cn(Cc2ccccc2Cl)nn1 | -3.0
Cc1cc(SCC(=O)N/N=C/c2ccc(O)c(O)c2O)c(C)cc1Br | -2.0
Nc1scn[n+]1Cc1cccc2cccnc12 | 1.9
N=c1n(CCO)c2ccccc2n1CCN1CCCCC1 | 5.5
Cc1ccc(CSc2nnc(-c3cc(-c4ccc(F)cc4)n[nH]3)n2N)cc1 | 2.8
COc1ccc(CC(N)c2csc(Nc3ccc(C(C)=O)cc3)n2)cc1 (stereo unspecified) | 3.0
SMILES | TbREL1 inh | others
COc1ccc(C2Nc3ccccc3C(=O)N2Cc2cccnc2)cc1COc1c(C)cccc1C (stereo unspecified) | 9.5
CCOC(=O)C(=O)N1CCC(C(=O)NC2CCCc3ccccc32)CC1 (stereo unspecified) | 0.6
COC(=O)[C@]12CCCCC=C1N(Cc1ccc(OC)cc1)C(=O)[C@@H]2CC(=O)NCCC(C)C | -1.9
Cc1nn(-c2ccccc2)c2sc(C(=O)NCCc3ccc(Cl)cc3)cc12 | 4.1
Oc1ccc(/C=N/N(Cc2ccccc2)c2ccccc2)c(O)c1O | -4.4
Fc1ccc(Cn2ccc3ccc(-c4ccc5ccn(Cc6ccc(F)cc6F)c5c4)cc32)c(F)c1 | -1.1
COc1ccc(-n2c(COc3ccccc3)nnc2SCc2nc3ccccc3[nH]2)cc1 | -3.7
Nc1ccc(Br)c[n+]1Cc1cccc2cccnc12 | 12.4* | TbREL1 conf=8.3
CN(C)c1cccc(-c2ccnc(N3CCC(C(N)=O)CC3)n2)c1 | 4.2
C#CCNC(=O)C[C@H]1C[C@@]2(C(=O)OC)C(=C[C@H](C(C)C)O[C@@H]2C2CC2)N(Cc2ccc(Cl)cc2Cl)C1=O | -2.6
COc1ccc(NC(=O)CCCNS(=O)(=O)c2ccc3[nH]c(=O)oc3c2)cc1OC | 1.7
O=C(OCC#CCSc1nnc(-c2cccc3ccccc23)o1)c1ccc(SC(F)(F)F)cc1 | 8.2
COC(=O)C1=C(C)N(Cc2ccccc2)C(=O)N[C@H]1c1cccc(F)c1 | -2.5
Oc1ccccc1/C=N/Nc1cc(N2CCCC2)nc(N2CCCC2)n1 | 19.4* | TbREL1 conf=38.0*
COC(=O)C1=C(C)N(Cc2ccc(C(F)(F)F)cc2)C(=NCc2ccccc2C(F)(F)F)NC1c1ccccc1 (stereo unspecified) | 12.6* | TbREL1 conf=14.1*
CCN=c1scc(C)n1/N=C/c1ccc(O)c(O)c1O | 13.1* | TbREL1 conf=24.3*
COCCN(C(=O)COC(=O)C1=COCCO1)c1c(N)n(Cc2ccccc2)c(=O)[nH]c1=O | 0.6
Cc1ccc(NC(=O)c2cccc(NC(=O)/C=C/c3ccco3)c2)cc1C | -1.7
CCCNC(=O)C(=O)NCCC1=CCCCC1 | 1.3
O=C(Nc1ccccc1)OC1CC2CC1[C@H]1CCCCN1[C@H]2Cc1ccccc1 (stereo partly specified) | 1.6
COc1c(O)cc2oc(-c3ccc(O)cc3)cc(=O)c2c1O | -1.6
C#CCOCCOCCOCCNc1nc(N2CCN(C(=O)[C@H](Cc3ccc(O)cc3)n3cc([C@@H](N)CC(C)C)nn3)CC2)nc(N2CCN(C(=O)[C@H](Cc3cc4ccccc4[nH]3)n3cc([C@@H](N)CC(C)C)nn3)CC2)n1 | 3.2
C#CCOCCOCCOCCNc1nc(N2CCN(C(=O)[C@H](CCCCN)n3cc([C@@H](N)CC(C)C)nn3)CC2)nc(N2CCN(C(=O)[C@H](Cc3cc4ccccc4[nH]3)n3cc([C@@H](N)CC(C)C)nn3)CC2)n1 | 20.1* | TbREL1 conf=12.9*

Screening data: PubChem BioAssay, The Scripps Research Institute Molecular Screening Center
